# From PubChem BioAssay (NCI)
# Several values for one entry are separate records, joined by “and”; a condition that tells them apart may be missing. Equal values may be shown once. The panel holds about 83,000 compounds, 20% with a hit somewhere; the sample as a whole holds those more often.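 A percent growth of 40 corresponds to 60% growth inhibition; 0 means no net growth; -100 means all cells died. Active threshold: below 10.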 Activity calls are given as the source filed them.
# System: MDA-MB-468 breast
# Experiment: NCI-60 one-dose screen, 48 h (100 = growth as untreated, 0 = no growth, -100 = all killed)
# Conditions: 10 µM unless noted
row,SMILES,growth
1,O=C(Cn1nncc1CN1C(=O)CSC1=O)Nc1ccc(F)cc1,104% (inactive)
2,O=C(Nc1ccccc1)Nc1ccc2cc3ccc(NC(=O)Nc4ccccc4)cc3nc2c1,-57.8% (active)
3,O=C(N/N=C/c1ccccc1)N/N=C/c1ccccc1,108% (inactive) and 96.4% (inactive)
4,O=C(/C=C/c1ccccc1)c1ccc(O)c(CN2CCN(c3cc4c(cc3F)c(=O)c(C(=O)O)cn4C3CC3)CC2)c1,3.64% (active)
5,NC(=S)N/N=C/c1ccc(Cl)s1,98.8% (inactive)
6,CN1CCN(C2=Nc3ccccc3Oc3ccc(Cl)cc32)CC1,100% (inactive)
7,c1ccc2c(-c3c4ccsc4cc4[nH]c5ccccc5c34)c[nH]c2c1,15.7% (inactive)
8,C[C@H]1[C@H](C)CC[C@]2(C(=O)Nc3ccc4ncccc4c3)CC[C@]3(C)C(=CC[C@@H]4[C@@]5(C)CCCNC(C)(C)[C@@H]5CC[C@]43C)[C@H]12,-55.7% (active)
9,CSc1nc2sc3cccc(Cl)c3n2c(=N)c1C#N,90.4% (inactive)
10,Cc1[nH]cnc1/C=C1\SC(N2CCCCC2)=NC1=O,101% (inactive)
11,CCC12CCC[N+]3([O-])CCC4(C(=Nc5ccccc54)C(O)(C(=O)OC)C1)C23 (stereo not given),112% (inactive)
12,CCOCCNC1=C(Cl)C(=O)c2ccccc2C1=O,94.7% (inactive)
13,CCCCNc1cc(C(=O)O)cc(S(N)(=O)=O)c1Oc1ccccc1,94.1% (inactive)
14,NS(=O)(=O)c1ccc(N2N=C(c3cccs3)CC2c2ccccc2O)cc1 (stereo not given),21.1% (inactive)
15,O=C1Nc2c(ccc(Cl)c2Cl)/C1=C/c1ccc(F)cc1,51.9% (inactive)
16,CC(C)=CCC[C@](C)(O)[C@H]1CC[C@]2(C)[C@@H]1CC[C@@H]1[C@@]3(C)CC[C@H](OC(=O)CCC(=O)O)C(C)(C)[C@@H]3CC[C@]12C,30.5% [100 µM] (inactive)
17,CCN(CC)c1ccc(CN(CC(=O)c2ccc(Cl)c(Cl)c2)Cc2ccccc2)cc1,91.9% (inactive)
18,CCCCCOc1ccc(/C=N/Nc2cc(C)nc3ccc(Br)cc23)cc1,-15.1% (active)
19,O=C1c2ccccc2C(=O)c2c(O)c(Cl)cc(O)c21,-15.7% (active)
20,CCOC(=O)C1CSC(C)(C(=O)OCC)N1 (stereo not given),105% (inactive)

row,SMILES,growth
1,Oc1ccc(Br)cc1/C=N/NC(=S)NC12CC3CC(CC(C3)C1)C2,46.8% (inactive)
2,COc1ccc2c3c([nH]c2c1)C(=O)c1nc(C)ccc1C3=O,14.8% (inactive)
3,Clc1cc(Cl)cc(N2N=C(c3cccc(Nc4ccncc4)c3)CC2c2ccccc2)c1 (stereo not given),37.9% (inactive)
4,CC1SC(c2ccc(Cl)cc2)N(CCc2cccs2)C1=O (stereo not given),-38.4% (active)
5,Clc1ccc(-n2ncc3c(NCCCN4CCOCC4)ncnc32)cc1,74.4% (inactive)
6,O=C(C(=O)N1CCOCC1)c1ccc(O[C@H]2O[C@H](CO)[C@@H](O)[C@H](O)[C@@H]2O)cc1,97.5% (inactive)
7,COC(=O)c1[nH]nc2c1C1(C(=O)c3cccc4cccc1c34)C(C#N)=C(N)O2 (stereo not given),86.3% (inactive)
8,Cc1ccc(S(=O)(=O)Oc2ccc([N+](=O)[O-])cc2[N+](=O)[O-])cc1,107% (inactive)
9,COc1ccc(CCN2C(=O)/C(=C/c3ccc(C4Oc5ccccc5C5CC(c6cccc(OC)c6)=NN54)cc3)SC2=S)cc1 (stereo not given),107% (inactive)
10,O=C(CN1CCOCC1)NNc1ncnc2ccccc12,55.9% (inactive)
11,COc1cc(C(=O)/C=C/c2cc(C(=O)c3cc(OC)c(OC)c(OC)c3)ccc2OC)ccc1N,-44.7% (active)
12,O=C(Nc1ccc(Cl)cc1)Oc1c(Cl)c(Cl)c(Cl)c(Cl)c1Cl,106% (inactive)
13,COc1cc(C2CC(C3C(=O)N(C)C(=O)N(C)C3=O)=NN2C=O)cc(OC)c1OC (stereo not given),103% (inactive)
14,COc1ccc2c(c1)c(-c1nc(-c3c[nH]c4ncccc34)cs1)cn2CCCN1CCOCC1,42% (inactive)
15,COc1ccccc1/C=N\Nc1ccc([N+](=O)[O-])cn1,109% (inactive)
16,O=C(Nc1nc2c(s1)CCc1c-2c(Br)n(Cc2ccccc2)c1Br)c1ccccc1,72.8% (inactive)
17,Cc1nn(-c2ccc(Cl)cc2)c2ncnc(N/N=C/c3ccccc3O)c12,-30.8% (active) and -12.1% (active)
18,CCOC(=O)c1cc(C(=O)c2ccc(OC)c(OC)c2)n2c1ccc1ccc3cccnc3c12,38.5% (inactive)
19,COc1cc(-c2n[nH]nc2-c2ccccn2)cc(OC)c1OC,104% (inactive)
20,O=C(CI)Nc1ccc(O)c2ccccc12,-71.7% (active)
